# Results taken from PubChem BioAssay (NCATS).
# Values joined by “and” are separate entries in the source; they are usually repeats but may differ in a detail not shown here. Identical values can stand only once. Results filed as inconclusive are left out. Where a call stands in place of a potency, no number is given. Active and inactive are the calls of the source. The call rests on the fitted dose curve; in most records, active means well fitted cell-killing curve with a large enough effect; inconclusive means small, poorly fitted or top-dose-only effect; inactive means flat fitted curve, though single readings scatter.
# Experiment: qHTS of pediatric cancer cell lines to identify multiple opportunities for drug repurposing: Primary screen for RD cells (AID 1347104); further: nearly all actives have a fitted effect of over 55% in size
# Conditions: RD rhabdomyosarcoma viability, CellTiter-Glo luminescence, 48 h; series mostly up to 46 µM
# Method in brief: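 Quantitative HTS format: each compound titrated (MIPE 11 points from 0.78 nM, NPC 8 points from 0.59 nM) onto cells plated 5 hours earlier. After 48 h at 37 degrees C, CellTiter-Glo luminescence was recorded.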
# Potency means the concentration at half of the fitted maximal effect.
row,Compound,Potency
1,O=C(OC1C[C@H]2CC[C@@H](C1)[N+]21CCCC1)C(O)(c1ccccc1)c1ccccc1 (some centres not stated),inactive
2,C=CCc1cc(OC)c(O)c(C(=O)NCCO)c1,inactive
3,Cc1cccc(-c2[nH]ncc2-c2ccc3ncccc3n2)n1,inactive
4,Cc1nc(-c2ccc(OCC(C)C)c(C#N)c2)sc1C(=O)O,inactive
5,Oc1ccc(OCc2ccccc2)cc1,inactive
6,O=C(NCCO[N+](=O)[O-])c1cccnc1,inactive
7,Cc1ccc(C)c(OCCCC(C)(C)C(=O)O)c1,inactive
8,CC1(C)NC(=O)N(c2ccc([N+](=O)[O-])c(C(F)(F)F)c2)C1=O,inactive
9,CC1(C)C(=O)N(CCN2CCC(C(=O)c3ccc(F)cc3)CC2)c2ccccc21,inactive
10,CCOC(=O)C1=C[C@@H](OC(CC)CC)[C@H](NC(C)=O)[C@@H](N)C1,inactive
11,C[C@@H](N)C1CCC(C(=O)Nc2ccncc2)CC1 (some centres not stated),inactive
12,Cc1nccn1CC1CCc2c(c3ccccc3n2C)C1=O (configuration not stated),inactive
13,CCOc1cc(CC(=O)N[C@@H](CC(C)C)c2ccccc2N2CCCCC2)ccc1C(=O)O,inactive
14,Cc1cc(=O)oc2cc(O)ccc12,inactive
15,CC(C)Oc1ccc2c(=O)c(-c3ccccc3)coc2c1,inactive
16,c1ccc2[nH]c(-c3cscn3)nc2c1,inactive

row,Compound,Potency
1,CNC[C@@H](O)[C@@H](O)[C@H](O)[C@H](O)CO,inactive
2,COc1c2occc2cc2ccc(=O)oc12,inactive
3,C[C@]12CCC(=O)C=C1CC[C@@H]1[C@H]2[C@@H](O)C[C@@]2(C)[C@H]1CC[C@]2(O)C(=O)CO,inactive
4,O=C(CCc1ccc(O)cc1)c1c(O)cc(O)cc1O,inactive
5,Cc1ncc([N+](=O)[O-])n1CC(C)O (configuration not stated),inactive
6,Cc1cc(=O)c2c(O)c3c(O)cc(=O)c4c3c3c(cc(O)c1c23)C(C)(C)C=4O,2.06 µM (active) and 3.72 µM (active)
7,CN(C)CCc1c[nH]c2ccc(Cn3cncn3)cc12,inactive
8,O=C(O)CCNC(=O)c1ccc(N=Nc2ccc(O)c(C(=O)O)c2)cc1,inactive
9,COCCCN1CCC(NC(=O)c2cc(Cl)c(N)c3c2OCC3)CC1,inactive
10,CCN(CC)C(=S)SSC(=S)N(CC)CC,11.8 nM (active) and 35.1 nM (active) and 150 nM (active)
11,CC1Cc2ccccc2N1NC(=O)c1ccc(Cl)c(S(N)(=O)=O)c1 (configuration not stated),inactive
12,O=C(CS(=O)Cc1ccco1)NCC=CCOc1cc(CN2CCCCC2)ccn1 (configuration not stated),inactive
13,O=P(O)(O)C(O)(Cn1ccnc1)P(=O)(O)O,inactive
14,CC1=C(C(=O)O)N2C(=O)[C@@H](NC(=O)[C@H](N)C3=CCC=CC3)[C@H]2SC1,inactive
15,COc1ccccc1N1CCN(CCN(C(=O)C2CCCCC2)c2ccccn2)CC1,inactive
16,COc1ccc(C2(C#N)CCC(C(=O)O)CC2)cc1OC1CCCC1 (configuration not stated),inactive
